# The supplement of paper PMC3334620
# Whole data set: some 33,000 sequences, median “E-score (-0.5 to 0.5)” near -0.04, cut for the highest 2% near 0.36. The full list was thinned out, with the highest values kept by preference.
# Molecular target: T1, Hmlalpha2 (UniProt P0CY09)
# T1 sequence: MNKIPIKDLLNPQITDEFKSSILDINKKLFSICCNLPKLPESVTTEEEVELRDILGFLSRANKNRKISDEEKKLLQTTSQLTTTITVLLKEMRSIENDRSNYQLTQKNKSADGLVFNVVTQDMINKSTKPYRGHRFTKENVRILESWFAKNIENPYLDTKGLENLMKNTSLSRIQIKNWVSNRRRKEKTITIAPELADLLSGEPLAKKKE
# Experiment: PBM E-score (8-mer binding enrichment) (E-score (-0.5 to 0.5)); higher = stronger / more preferred TF binding
# Settings: protein concentration: 200 nM; construct: GST-full length
# Experimental: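 Universal 'all 10-mer' protein binding microarrays (Agilent AMADID 015681) probed with GST-tagged S. cerevisiae TFs (full-length or DBD) made by in vitro transcription/translation (PURExpress), about 100-200 nM. Bound TF was detected with fluorescent anti-GST. Each ungapped 8-mer (which stands for itself and its reverse complement) is scored by the PBM enrichment score (E-score), a modified Wilcoxon-Mann-Whitney statistic from -0.5 to +0.5, computed with the Universal PBM Analysis Suite. Scale: above 0.35 generally sequence-specific binding.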
row,Sequence,PBM E-score
1,CAGCCTTC,-0.301
2,TTCTACAA,0.314
3,AAGCGTGT,0.371
4,AAATACAC,0.431
5,ACCATGAT,-0.0585
6,AGACGACG,-0.129
7,AGTACTAA,0.173
8,AACACGGT,0.402
9,AACACACG,0.319
10,ATGAGGCG,-0.102
11,CAGTGTTA,0.212
12,GCTTGTAC,0.243
13,TATCTAAA,0.141
14,ATCTCCTG,-0.0358
15,GTATGTGA,0.199
16,CTACGTAA,0.318
17,ATCGCTGC,-0.136
18,ATGGTTAA,0.139
19,CATGTGAA,0.318
20,GACGTGGA,-0.209
21,TATCTACA,0.371
22,CTTGAAAC,-0.111
23,AAGGAGCA,-0.237
24,CCCCTGTC,-0.152
25,AACATGCT,0.396

row,Sequence,PBM E-score
1,ATTTACGC,0.347
2,TAGGTTGA,0.0343
3,AACCTCTC,-0.275
4,CCATCTAC,0.0186
5,ACTTGCCA,-0.0087
6,ATGTCAAC,0.374
7,CCACGACG,-0.097
8,CCCCATTC,-0.266
9,CCCTCAGA,-0.285
10,CACATGTG,0.163
11,ATGTTGTA,0.406
12,TACACAGA,0.424
13,CAAATGTA,0.35
14,ACCTTGGC,-0.242
15,GTACCCTA,-0.0877
16,ACCATGCA,0.106
17,CGATTACG,0.274
18,ATCACGGA,-0.189
19,GCGTACAC,0.247
20,GACACGTC,0.2
21,AGGGTACG,0.0138
22,AACTACAA,0.242
23,CGATGATA,0.0847
24,CGTCCACA,-0.0612
25,CTTATGTA,0.409

row,Sequence,PBM E-score
1,AACCTCGA,-0.0213
2,GTGTAGTA,0.323
3,AACAGCTA,0.115
4,CAATAACA,0.239
5,CAAGAGCA,-0.00496
6,CATTCTCG,-0.0595
7,AAGCGTCT,-0.232
8,GGATTAGA,-0.216
9,GTTGTAAA,0.385
10,ACAATTCT,0.156
11,CTTGGCAA,-0.143
12,AGGTACAC,0.0905
13,ATGTGTAC,0.372
14,AGTGTTCA,0.00891
15,AATATGTA,0.386
16,AGAGGTGA,-0.0117
17,ACGTGTAC,0.382
18,CCTCTTCG,-0.127
19,CTTGTACC,0.0814
20,ATGCTGCA,0.0587
21,ATTGTACA,0.403
22,AAGATCAC,-5e-05
23,GGTAAACA,0.333
24,GCTCCAGA,-0.207
25,TCGCGTAA,0.45

row,Sequence,PBM E-score
1,ACCAATTA,0.195
2,GAGGATCA,-0.143
3,CCTTGTAG,0.195
4,AGTGTTGC,0.169
5,GTAATACA,0.397
6,ACGTACAG,0.0878
7,TGTAAACA,0.461
8,GAATTGAC,0.104
9,ATGCTGTA,0.136
10,GGTTGTAA,0.342
11,ACACTTGA,-0.0396
12,TCAGCGGA,-0.169
13,ACATGCGG,0.289
14,ACGGCGAT,-0.0673
15,CGGTGTCA,-0.0723
16,GAAATAGC,-0.0263
17,TTATCGAA,0.0652
18,AGGTTGGG,-0.0364
19,AATACGTC,0.226
20,TAGTGTCA,0.0999
21,AATTGACA,0.275
22,ATGCGTTG,0.205
23,CCTGTACG,0.0613
24,AATACAAC,0.315
25,ATGTTGTC,0.364

row,Sequence,PBM E-score
1,CTAACACA,0.376
2,CATGGGGC,0.0176
3,CACGCGTG,0.374
4,CGCTATAA,-0.00727
5,CGAATATA,-0.00331
6,CAGAGCTC,-0.142
7,CTGTATAC,0.247
8,AAGTTCCC,-0.296
9,AACTTCAC,0.121
10,ACATACAA,0.325
11,CTTACGCA,0.341
12,CCCGATAC,-0.0785
13,AGATGTAA,0.382
14,ACACGCAC,0.382
15,ACACGGGC,0.325
16,GAGTTAAC,0.234
17,CTGATTAA,0.141
18,CTGCCAGC,-0.238
19,ACCTAACT,0.00114
20,CCATATTA,0.063
21,ACCATGCT,0.0386
22,GTACATGA,0.426
23,ATTACGAA,0.289
24,ATGACACG,0.404
25,GCATTTCA,-0.082

row,Sequence,PBM E-score
1,CGTGTAAC,0.443
2,ATCTACAC,0.45
3,ATGTAAGA,0.433
4,ACAGATGC,-0.0548
5,AATATTAT,0.189
6,AATGTAGG,0.0581
7,ATCTGTGG,-0.267
8,ATGTAACG,0.362
9,AACATGAA,0.397
10,CAACATGG,0.403
11,TCTACAAA,0.252
12,CTTAACCC,-0.0467
13,AGCGTTAA,0.0425
14,ATTTACAC,0.479
15,CATACATG,0.382
16,TGAAGCAA,0.0475
17,GGAAAAAC,0.0566
18,ACCTCTTC,-0.0525
19,AATCTGTA,0.186
20,GAATAACA,0.39
21,AAACACAC,0.34
22,AAATTACG,0.309
23,AGATGTTA,0.201
24,AGCCCTGA,-0.0785
25,GTCAAGTA,0.201

row,Sequence,PBM E-score
1,TTGTAAAA,0.392
2,TAATGTGA,0.19
3,CTTTACAA,0.38
4,CTTCAACA,0.341
5,AAATTCCT,-0.135
6,CATACCCA,0.182
7,AAATGTAT,0.277
8,ACTACAAG,0.267
9,GCTAACAC,0.366
10,GGCGGTGA,-0.163
11,AGCATGCT,0.151
12,CCATGCTC,-0.13
13,CCCAAGCG,-0.19
14,AATAACAA,0.267
15,GTTGTTGA,0.259
16,CGTTACAC,0.385
17,CTACATTC,0.0322
18,TCAACACA,0.43
19,ACAACATA,0.382
20,GACATGCA,0.294
21,CTTAAACA,0.128
22,AGGTACAA,0.21
